Where a name gives a salt, the structure may show the parent alone.
These compounds were tested on Saccharomyces cerevisiae BY4741 SeMeCo community (assay: z-score of subpopulation abundance vs DMSO median, subpopulation auxotrophic for HLUM; higher = larger share of this subpopulation than in DMSO controls). Conditions: 10 µM; 24 h; SM minimal medium; subpopulation (auxotrophy): HLUM.
How it was run: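 Automated confocal microscopy of paraformaldehyde-fixed cells was used to follow a Saccharomyces cerevisiae BY4741 community carrying four plasmids, each restoring one auxotrophy and encoding a distinct fluorescent protein. The community was pre-grown overnight to OD600 1.0, diluted to 0.3, and added at 70 µl to 384-well plates acoustically predosed with library drugs (10 µM final) for 24 h of growth in minimal SM medium. Single-auxotroph fluorescent strains set thresholds and autofluorescence correction, and each subpopulation's abundance was scored as a z-score against the vehicle-well median.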

SMILES	z-score of subpopulation abundance
O=C(O)CCNC(=O)c1ccccc1 [Betamipron]	-0.5
O=c1cc(-c2ccc(O)c(O)c2)oc2cc(O)cc(O)c12 [Luteolin]	-0.27
CN1C[C@@H]2C[C@H]1CN2c1cc2c(cc1F)c(=O)c(C(=O)O)cn2C1CC1 [Danofloxacin Mesylate]	-0.14
Cc1noc(NS(=O)(=O)c2ccc(N)cc2)c1C [Sulfisoxazole]	1.03
O=C1C(CC[S+]([O-])c2ccccc2)C(=O)N(c2ccccc2)N1c1ccccc1 (racemic) [(+/-)-Sulfinpyrazone]	-0.47
CCCCCCCCCC(=O)N[C@@H](Cc1c[nH]c2ccccc12)C(=O)N[C@H](CC(N)=O)C(=O)N[C@@H](CC(=O)O)C(=O)N[C@@H]1C(=O)NCC(=O)N[C@@H](CCCN)C(=O)N[C@@H](CC(=O)O)C(=O)N[C@H](C)C(=O)N[C@@H](CC(=O)O)C(=O)NCC(=O)N[C@H](CO)C(=O)N[C@@H]([C@H](C)CC(=O)O)C(=O)N[C@@H](CC(=O)c2ccccc2N)C(=O)O[C@@H]1C [Daptomycin]	-0.99
OCc1ccc(Cl)cc1Cl [2,4-dichlorobenzyl alcohol]	0.69
CN(C)CCC=C1c2ccccc2CCc2ccccc21 [Amitriptyline HCl]	-0.81
Cc1ccc(Sc2ccccc2N2CCNCC2)c(C)c1	-0.16
Nc1ccc(S(=O)(=O)Nc2ccccn2)cc1 [Sulfapyridine]	-0.89
CN1CC(=O)N2[C@H](c3ccc4c(c3)OCO4)c3[nH]c4ccccc4c3C[C@@H]2C1=O [Tadalafil]	1.5
CCOC(=O)C1=C[C@@H](OC(CC)CC)[C@H](NC(C)=O)[C@@H](N)C1 [Oseltamivir Phosphate]	0.24
N#CC(c1ccc(Cl)cc1)c1c(Cl)cc(-n2ncc(=O)[nH]c2=O)cc1Cl (stereo not drawn) [Diclazuril]	0.35
CCCN[C@H]1CCc2nc(N)sc2C1 [Pramipexole dihydrochloride]	0
O=C(O)c1ccccc1O [Salicylic acid]	-0.68
CCCOc1ccc(C(=O)OCCN(CC)CC)cc1N [Proparacaine HCl]	-0.51
CCOc1ccc2ccccc2c1C(=O)N[C@@H]1C(=O)N2[C@@H]1SC(C)(C)[C@@H]2C(=O)O [Nafcillin Sodium]	-0.09
CC(C)(O/N=C(\C(=O)N[C@@H]1C(=O)N2C(C(=O)[O-])=C(C[n+]3ccccc3)CS[C@H]12)c1csc(N)n1)C(=O)O [Ceftazidime]	-0.76

Reference: the supplement of paper PMC8975748
